Values joined by “and” are separate entries in the source; they are usually repeats but may differ in a detail not shown here. Equal values may be shown once. Compounds without any hit were thinned out: in the full panel of roughly 83,000, 20% have a hit.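 Percent growth is the endpoint: 0 to 100 indicates growth inhibition (40 means 60% inhibition), 0 means no net growth, and negative values indicate cell death.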 Active and inactive are the calls of the source. Rule for the calls: active = growth percent below 10; inactive = the rest.
What was measured:
Test in all cases: NCI-60 one-dose screen, 48 h (100 = growth as untreated, 0 = no growth, -100 = all killed)
NCI-H226 lung = settings: 10 µM
NCI-H322M lung = settings: 10 µM
HOP-62 NSCLC = settings: 10 µM
A549/ATCC NSCLC = settings: 10 µM
786-0 renal = settings: 10 µM
COLO 205 colon = settings: 10 µM
DU-145 prostate = settings: 10 µM
SF-268 CNS = settings: 10 µM
SF-295 CNS = settings: 10 µM
SF-539 CNS = settings: 10 µM
HCT-15 colon = settings: 10 µM
SNB-75 CNS = settings: 10 µM
SNB-19 CNS = settings: 10 µM
U251 CNS = settings: 10 µM
PC-3 prostate = settings: 10 µM
EKVX NSCLC = settings: 10 µM
UO-31 renal = settings: 10 µM
ACHN renal = settings: 10 µM
HL-60(TB) leukemia = settings: 10 µM unless noted
CCRF-CEM leukemia = settings: 10 µM

Row | Compound | growth (NCI-H226 lung) | growth (NCI-H322M lung) | growth (HOP-62 NSCLC) | growth (A549/ATCC NSCLC) | growth (786-0 renal) | growth (COLO 205 colon) | growth (DU-145 prostate) | growth (SF-268 CNS) | growth (SF-295 CNS) | growth (SF-539 CNS) | growth (HCT-15 colon) | growth (SNB-75 CNS) | growth (SNB-19 CNS) | growth (U251 CNS) | growth (PC-3 prostate) | growth (EKVX NSCLC) | growth (UO-31 renal) | growth (ACHN renal) | growth (HL-60(TB) leukemia) | growth (CCRF-CEM leukemia)
1 | COc1cc2c(O[C@@H]3OC[C@H](OC(C)=O)[C@H](OC(C)=O)[C@H]3O)c3c(c(-c4ccc5c(c4)OCO5)c2cc1OC)C(=O)OC3 | 2.53% (active) | 61.5% (inactive) | 36.9% (inactive) | 12.4% (inactive) | 20% (inactive) | 5.65% (active) | 43% (inactive) | 42.4% (inactive) | -43% (active) | 25.6% (inactive) | 1.41% (active) | 6.09% (active) | 58.7% (inactive) | 28.5% (inactive) | 26.5% (inactive) | 39.5% (inactive) | 50% (inactive) | 29% (inactive) | 26% (inactive) | 20.1% (inactive)
2 | C/C=C/CC(C)C(O)[C@H](NC(=O)[C@@H]1CCCN1C(=O)C(C)(C)NC(=O)CCCCCCCCC)C(=O)N[C@@](C)(CC)C(=O)N[C@@H](CCC(N)=O)C(=O)N[C@H](CCC(N)=O)C(=O)NC(C)(C)C(=O)N[C@@](C)(CC)C(=O)N[C@@H](CCC(N)=O)C(=O)N[C@H](CC(C)C)C(=O)N[C@H](CO)CC(C)C (stereo not given in full) | 99.5% (inactive) and -21.5% (active) | 105% (inactive) and -23.7% (active) | 104% (inactive) and -67.3% (active) | 103% (inactive) and 26.2% (inactive) | 108% (inactive) and -81.9% (active) | 104% (inactive) and -60.2% (active) | 103% (inactive) and -72.3% (active) | 104% (inactive) and -52.9% (active) | 104% (inactive) and -83.9% (active) | 100% (inactive) and -100% (active) | 101% (inactive) and 20.9% (inactive) | 96.1% (inactive) and -85.9% (active) | 101% (inactive) and -98% (active) | 107% (inactive) and -75.1% (active) | 97.3% (inactive) and -48.8% (active) | 106% (inactive) and -68.1% (active) | 85.2% (inactive) and -84.9% (active) | 103% (inactive) and -7.13% (active) | 100% (inactive) and -46.1% (active) | 98.9% (inactive) and -46.2% (active)

Source: PubChem BioAssay (NCI)
